The values that follow come from the supplement of paper PMC10849652.

The full data set covers some 7,900 targets. This sample favours those with a hit. About 0.6% of all pairs of compound and target were hits. A number with no mark means an inactive call.

What all share (assay): log2 fold change, soluble protein after heating vs DMSO (PISA); higher = thermal stabilisation; K562 cells, 10 uM, 30 min; active = over 0.2 and 3.5 SD of the protein, either way, in both replicates (recomputed)
Compound in one experiment: C1COCCN1CCN2C3=CC=CC=C3N=C2NC(=O)C4=CC(=CC=C4)[N+](=O)[O-] [IRAK-1-4 Inhibitor I]
The method, boiled down:
(§1)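 Aliquots of K562 cells (2×10^6 cells/mL) treated with 10 μM compound for 30 min were heated for 3 min over 48°C-58°C. After pooling and extraction in PBS with 0.5% NP-40 at 4°C, soluble protein from a 21,000xg, 90 min spin was quantified by TMTpro 16plex LC-MS/MS with channel sums equalised. Thermal stability is expressed against control samples, from duplicates, as a log2 fold change.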

Compound in another experiment: C=CC(=O)N1CCC[C@@H](n2nc(-c3ccc(Oc4ccccc4)cc3)c3c(N)ncnc32)C1 [ibrutinib]
The method, boiled down: as §1

Compound in experiment [1]: CC(=O)c1cnc2ccc(-c3cc(Cl)c(O)c(Cl)c3)nc2c1N[C@H]1CC[C@H](CN(C)C)CC1
The method, boiled down:
as §1

Compound in the next experiment: CC(C)(C)Cn1c(N)nc2ccc(-c3[nH]c(C(C)(C)C)nc3-c3ccc(F)cc3)nc21 [ralimetinib]
The method, boiled down: as §1

Compound in experiment [2]: CC(C)(O)CC(=O)NCCn1ccc2ncnc(Nc3ccc(Oc4cccc(C(F)(F)F)c4)c(Cl)c3)c21
The method, boiled down:
as §1

Compound in experiment [3]: CC(C)C1=C2N=C(C=C(N2N=C1)NCC3=CC=CC=C3)NCCCCCCN
The method, boiled down:
as §1

Compound in experiment [4]: CC(C)C[C@@H](C=O)NC(=O)[C@H](CC(C)C)NC(=O)[C@H](CC(C)C)NC(=O)OCc1ccccc1
In outline: as §1

Compound in another experiment: CC(C)N(C[C@H]1O[C@@H](n2cnc3c(N)ncnc32)[C@H](O)[C@@H]1O)[C@H]1C[C@@H](CCc2nc3cc(C(C)(C)C)ccc3[nH]2)C1 [pinometostat]
In outline:
as §1

Compound in experiment [5]: CC1=C(C(CC(=O)N1)C2=CC=C(C=C2)C(F)(F)F)C(=O)NC3=C(C=C4C(=C3)C=NN4)F
The method, boiled down: as §1

Compound in experiment [6]: CC1=C(C2=C(C=C1)C(=O)C3=CC=CC=C3N2CCCN)C
In outline: as §1

Compound in experiment [7]: CC1=C(C=C(C=C1)NC(=O)C2=CC(=CC=C2)C(C)(C)C#N)NC3=CC4=C(C=C3)N=CN(C4=O)C
In outline: as §1

Compound in experiment [8]: CC1=C(C=C(C=C1)NC(=O)C2=CC(=CC=C2)N(C)C)NC(=O)C3=CC=C(C=C3)O
The method, boiled down:
as §1

Compound in experiment [9]: CC1=CC=C(C=C1)SC2=C3C=C(SC3=CN=C2)C(=O)N
The method, boiled down: as §1

Compound in experiment [10]: CC1=NC(=CC=C1)C2=C(N=C(N2)C(C)(C)C)C3=CC4=NC=CN=C4C=C3
In outline: as §1

Compound in a further experiment: CCCCN(Cc1ccc(C(=O)NO)cc1)C(=O)Nc1ccccc1 [Nexturastat A]
In outline: as §1

Compound in another experiment: CCCS(=O)(=O)Nc1ccc(F)c(C(=O)c2c[nH]c3ncc(-c4ccc(Cl)cc4)cc23)c1F [vemurafenib]
The method, boiled down:
as §1

Compound in experiment [11]: CCCS(=O)(=O)Nc1ccc(F)c(C(=O)c2c[nH]c3ncc(Cl)cc23)c1F
In outline: as §1

Compound in experiment [12]: CCCc1cc(C)[nH]c(=O)c1CNC(=O)c1cc(-c2ccnc(N3CCN(C)CC3)c2)cc2c1cnn2C(C)C
The method, boiled down:
as §1

Compound in the next experiment: CCN(CC)Cc1ccc2cc(COC(=O)Nc3ccc(C(=O)NO)cc3)ccc2c1 [givinostat]
The method, boiled down:
as §1

Compound in the next experiment: CCN(CCCOc1ccc2c(Nc3cc(CC(=O)Nc4cccc(F)c4)[nH]n3)ncnc2c1)CCOP(=O)(O)O [barasertib]
In outline: as §1

UniProt Q15014, sequence (Q15014 whole entry, looked up): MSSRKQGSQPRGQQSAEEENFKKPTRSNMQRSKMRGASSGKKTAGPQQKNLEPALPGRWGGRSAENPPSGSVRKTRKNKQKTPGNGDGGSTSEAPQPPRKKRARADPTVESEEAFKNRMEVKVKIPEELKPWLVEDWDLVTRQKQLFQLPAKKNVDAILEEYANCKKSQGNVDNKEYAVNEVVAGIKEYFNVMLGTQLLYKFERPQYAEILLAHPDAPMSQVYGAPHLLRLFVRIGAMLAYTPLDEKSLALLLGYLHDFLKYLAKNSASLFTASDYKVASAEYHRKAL
UniProt Q9ULX3, sequence (Q9ULX3 whole entry, looked up): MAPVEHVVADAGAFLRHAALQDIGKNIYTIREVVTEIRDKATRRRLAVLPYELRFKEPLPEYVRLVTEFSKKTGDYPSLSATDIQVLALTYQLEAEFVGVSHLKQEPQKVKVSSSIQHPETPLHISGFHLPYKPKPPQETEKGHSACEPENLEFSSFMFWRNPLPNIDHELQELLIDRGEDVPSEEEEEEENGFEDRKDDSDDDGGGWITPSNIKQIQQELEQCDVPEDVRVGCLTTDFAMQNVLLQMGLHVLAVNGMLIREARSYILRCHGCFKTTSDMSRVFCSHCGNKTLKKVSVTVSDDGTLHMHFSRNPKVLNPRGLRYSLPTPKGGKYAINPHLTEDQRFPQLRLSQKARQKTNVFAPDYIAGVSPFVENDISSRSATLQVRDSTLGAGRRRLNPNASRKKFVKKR
UniProt P52948, sequence (P52948 whole entry, looked up): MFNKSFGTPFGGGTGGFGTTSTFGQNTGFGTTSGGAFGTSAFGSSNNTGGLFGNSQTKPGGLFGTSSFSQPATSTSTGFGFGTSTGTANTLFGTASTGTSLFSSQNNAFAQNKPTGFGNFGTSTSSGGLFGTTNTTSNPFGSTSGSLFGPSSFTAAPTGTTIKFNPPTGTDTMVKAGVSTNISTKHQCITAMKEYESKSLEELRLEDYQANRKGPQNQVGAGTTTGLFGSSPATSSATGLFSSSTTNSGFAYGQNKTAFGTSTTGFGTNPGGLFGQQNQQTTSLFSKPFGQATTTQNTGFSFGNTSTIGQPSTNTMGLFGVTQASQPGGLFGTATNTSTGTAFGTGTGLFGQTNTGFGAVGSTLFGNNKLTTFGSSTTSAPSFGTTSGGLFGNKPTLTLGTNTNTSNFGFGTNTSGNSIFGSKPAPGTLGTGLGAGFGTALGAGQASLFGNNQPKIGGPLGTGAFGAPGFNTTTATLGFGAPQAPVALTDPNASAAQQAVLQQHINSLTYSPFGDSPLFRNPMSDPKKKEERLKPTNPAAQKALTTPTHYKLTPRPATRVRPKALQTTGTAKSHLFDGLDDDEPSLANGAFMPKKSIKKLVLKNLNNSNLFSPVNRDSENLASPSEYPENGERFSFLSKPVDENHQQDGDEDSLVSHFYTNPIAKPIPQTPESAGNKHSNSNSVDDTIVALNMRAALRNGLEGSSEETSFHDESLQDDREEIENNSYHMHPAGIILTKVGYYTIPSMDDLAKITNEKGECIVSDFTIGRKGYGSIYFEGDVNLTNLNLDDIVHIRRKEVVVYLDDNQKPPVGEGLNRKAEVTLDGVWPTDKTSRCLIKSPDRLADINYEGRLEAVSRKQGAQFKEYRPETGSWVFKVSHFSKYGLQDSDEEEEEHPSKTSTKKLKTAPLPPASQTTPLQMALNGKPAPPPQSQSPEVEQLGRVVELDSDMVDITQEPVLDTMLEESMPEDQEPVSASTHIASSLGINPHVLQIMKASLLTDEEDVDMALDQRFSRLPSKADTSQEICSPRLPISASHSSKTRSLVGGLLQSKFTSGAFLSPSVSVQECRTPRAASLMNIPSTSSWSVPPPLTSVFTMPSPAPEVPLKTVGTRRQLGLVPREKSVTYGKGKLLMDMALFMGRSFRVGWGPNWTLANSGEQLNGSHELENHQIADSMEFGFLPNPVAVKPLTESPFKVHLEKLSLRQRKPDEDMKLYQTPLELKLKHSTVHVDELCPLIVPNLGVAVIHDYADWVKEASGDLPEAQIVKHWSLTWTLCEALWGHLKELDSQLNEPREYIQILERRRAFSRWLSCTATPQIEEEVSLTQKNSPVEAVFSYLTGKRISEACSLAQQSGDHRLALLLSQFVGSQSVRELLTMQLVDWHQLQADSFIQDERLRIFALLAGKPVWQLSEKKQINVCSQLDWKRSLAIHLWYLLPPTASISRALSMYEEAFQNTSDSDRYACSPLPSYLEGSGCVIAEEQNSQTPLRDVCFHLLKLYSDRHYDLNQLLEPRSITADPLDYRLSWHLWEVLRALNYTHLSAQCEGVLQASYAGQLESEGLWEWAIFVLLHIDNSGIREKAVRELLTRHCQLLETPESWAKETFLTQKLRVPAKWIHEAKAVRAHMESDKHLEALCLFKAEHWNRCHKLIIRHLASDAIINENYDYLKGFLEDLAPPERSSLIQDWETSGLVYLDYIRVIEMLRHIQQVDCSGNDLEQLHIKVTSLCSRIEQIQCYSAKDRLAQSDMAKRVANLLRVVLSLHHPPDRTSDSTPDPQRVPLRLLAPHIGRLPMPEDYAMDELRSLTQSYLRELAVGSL
UniProt Q9BUK6, sequence (Q9BUK6 whole entry, looked up): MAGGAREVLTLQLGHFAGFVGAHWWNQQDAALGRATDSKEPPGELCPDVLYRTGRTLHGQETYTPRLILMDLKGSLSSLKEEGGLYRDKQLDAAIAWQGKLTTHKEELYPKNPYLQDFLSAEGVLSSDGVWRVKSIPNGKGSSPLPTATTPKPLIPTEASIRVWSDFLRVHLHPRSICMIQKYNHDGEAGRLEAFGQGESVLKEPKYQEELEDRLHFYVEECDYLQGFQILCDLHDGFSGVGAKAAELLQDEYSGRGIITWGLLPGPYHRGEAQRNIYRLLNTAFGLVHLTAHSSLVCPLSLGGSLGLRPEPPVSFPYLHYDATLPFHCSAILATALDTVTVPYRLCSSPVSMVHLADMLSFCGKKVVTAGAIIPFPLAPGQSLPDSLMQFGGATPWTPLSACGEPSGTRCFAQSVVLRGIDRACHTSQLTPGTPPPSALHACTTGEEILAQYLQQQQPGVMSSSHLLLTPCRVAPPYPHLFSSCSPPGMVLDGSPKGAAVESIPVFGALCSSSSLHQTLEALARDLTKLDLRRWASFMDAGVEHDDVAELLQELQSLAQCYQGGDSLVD
UniProt Q92686, sequence (Q92686 whole entry, looked up): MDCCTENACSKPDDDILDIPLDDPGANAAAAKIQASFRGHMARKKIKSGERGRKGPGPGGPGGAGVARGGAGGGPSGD
UniProt Q8IXH7, sequence (Q8IXH7 whole entry, looked up): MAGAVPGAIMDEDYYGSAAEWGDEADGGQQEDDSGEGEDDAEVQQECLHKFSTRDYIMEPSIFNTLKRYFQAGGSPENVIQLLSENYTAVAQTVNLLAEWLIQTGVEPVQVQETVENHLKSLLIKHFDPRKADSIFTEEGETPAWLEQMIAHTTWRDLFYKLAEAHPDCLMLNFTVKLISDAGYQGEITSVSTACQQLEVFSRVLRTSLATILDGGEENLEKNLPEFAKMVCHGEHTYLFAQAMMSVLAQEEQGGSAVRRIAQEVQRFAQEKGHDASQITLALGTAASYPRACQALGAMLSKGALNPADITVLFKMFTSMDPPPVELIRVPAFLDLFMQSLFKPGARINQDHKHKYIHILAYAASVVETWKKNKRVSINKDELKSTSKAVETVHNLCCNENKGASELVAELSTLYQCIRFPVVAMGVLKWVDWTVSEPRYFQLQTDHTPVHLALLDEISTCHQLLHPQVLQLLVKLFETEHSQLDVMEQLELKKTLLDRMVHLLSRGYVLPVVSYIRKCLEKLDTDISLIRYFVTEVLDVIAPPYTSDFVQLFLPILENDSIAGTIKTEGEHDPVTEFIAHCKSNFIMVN

Regarding MORF4L2 (UniProt Q15014), the log2 fold change with IRAK-1-4 Inhibitor I was -0.116; with ibrutinib it was 0.04; in experiment [1], 0.047; with ralimetinib, -0.01; in experiment [2] it was 0.039; in [3], 0.052. Also, the log2 fold change is 0.271 in experiment [4]; 0.092 with pinometostat; 0.028 in experiment [5]; 0.005 in experiment [6]; -0.004 in [7]; -0.061 in experiment [8]. The log2 fold change in experiment [9] was -0.015; in [10], -0.083; with Nexturastat A, 0.129; with vemurafenib, 0.009; in experiment [11], 0.036; in experiment [12] it was 0.038. Further, the log2 fold change with givinostat is -0.007; with barasertib, -0.03.

For NCK1 (UniProt P16333), the log2 fold change in the experiment with IRAK-1-4 Inhibitor I was -0.178; with ibrutinib, -0.154; in [1], -0.252; with ralimetinib it was 0.044; in experiment [2], -0.038; in [3] it was -0.283. Moreover, the log2 fold change in [4] was 0.082; in the experiment with pinometostat it was 0.076; in experiment [5], 0.005; in experiment [6], 0.039; in experiment [7], 0.166; in [8] it was -0.068. Also, the log2 fold change in [9] is 0.208; in experiment [10], 0.102; in the experiment with Nexturastat A, 0.12; in the experiment with vemurafenib, 0.031; in [11], 0.116; in experiment [12], 0.08. Moreover, the log2 fold change was 0.211 in the experiment with givinostat and 0.189 with barasertib.

Take MSTO1 (UniProt Q9BUK6): the log2 fold change with IRAK-1-4 Inhibitor I was 0.012; with ibrutinib it was 0.009; in experiment [1], -0.003; with ralimetinib, -0.028; in experiment [2], -0.162; in experiment [3], -0.105. Also, the log2 fold change in experiment [4] is -0.003; in the experiment with pinometostat, -0.002; in experiment [5], -0.027; in experiment [6] it was 0.043; in experiment [7], -0.032; in experiment [8] it was -0.052. The log2 fold change is -0.02 in experiment [9]; 0.024 in experiment [10]; -0.118 with Nexturastat A; 0.052 with vemurafenib; 0.018 in experiment [11]; -0.012 in [12]. The log2 fold change in the experiment with givinostat was 0.011; in the experiment with barasertib, 0.037.

On to NOB1 (UniProt Q9ULX3), for which the log2 fold change is -0.062 with IRAK-1-4 Inhibitor I; -0.025 with ibrutinib; -0.083 in experiment [1]; 0.288 (active) with ralimetinib; -0.033 in experiment [2]; -0.15 in [3]. Also, the log2 fold change in experiment [4] was 0.053; in the experiment with pinometostat it was 0.068; in experiment [5], 0.047; in experiment [6] it was -0.031; in [7], 0.039; in experiment [8], 0.047. Besides, the log2 fold change in [9] is 0.012; in experiment [10], 0.027; in the experiment with Nexturastat A it was 0.034; with vemurafenib, 0.055; in experiment [11] it was 0.031; in experiment [12], 0.182. Further, the log2 fold change in the experiment with givinostat was 0.055; with barasertib, 0.041.

Consider MRPL47 (UniProt Q9HD33), for which the log2 fold change with IRAK-1-4 Inhibitor I was -0.11; with ibrutinib, 0.022; in experiment [1] it was 0.003; with ralimetinib, 0.056; in [2], 0.016; in experiment [3], -0.001. Also, the log2 fold change in experiment [4] is 0.071; with pinometostat, 0.181; in [5], 0.047; in experiment [6] it was -0.083; in experiment [7], 0.035; in experiment [8], -0.045. The log2 fold change in experiment [9] was -0.03; in [10], -0.078; in the experiment with Nexturastat A it was 0.139; in the experiment with vemurafenib it was -0.117; in experiment [11] it was -0.097; in experiment [12] it was 0.073. In addition, the results for the log2 fold change with givinostat and with barasertib were 0.052 and -0.047, respectively.

With NELFCD (UniProt Q8IXH7), the log2 fold change is -0.038 in the experiment with IRAK-1-4 Inhibitor I; -0.18 in the experiment with ibrutinib; -0.04 in [1]; -0.394 in experiment [2]; 0.101 in [3]; 0.017 with pinometostat. The log2 fold change in [5] was -0.036; in experiment [9], 0.02; in experiment [10], 0.18; in the experiment with Nexturastat A, 0.094; with vemurafenib, 0.15; in experiment [11], 0.051. For the same target, the log2 fold change with givinostat was 0.167; with barasertib it was 0.

As for NUP98 (UniProt P52948), the log2 fold change was -0.021 with IRAK-1-4 Inhibitor I; -0.048 with ibrutinib; -0.146 in experiment [1]; 0.04 in the experiment with ralimetinib; 0 in experiment [2]; -0.071 in experiment [3]. The log2 fold change is 0.041 in [4]; 0.03 in the experiment with pinometostat; -0.019 in experiment [5]; 0.013 in [6]; -0.042 in [7]; 0.064 in experiment [8]. In addition, the log2 fold change was -0.003 in experiment [9]; 0.031 in experiment [10]; 0.061 with Nexturastat A; 0.037 in the experiment with vemurafenib; 0.068 in experiment [11]; 0.036 in [12]. Further, the log2 fold change is 0.081 with givinostat and 0.037 in the experiment with barasertib.

On to NRGN (UniProt Q92686), for which the log2 fold change was 0.151 in the experiment with IRAK-1-4 Inhibitor I; 0.079 with ibrutinib; 0.034 in experiment [1]; 0.007 with ralimetinib; 0.053 in experiment [2]; 0.058 in experiment [3]. For the same target, the log2 fold change was -0.199 in experiment [4]; 0.21 with pinometostat; 0.108 in experiment [5]; -0.168 in experiment [8]; 0.087 in experiment [9]; -0.171 in [10]. Moreover, the log2 fold change with Nexturastat A is 0.143; in experiment [11], 0.032; with givinostat, -0.034; in the experiment with barasertib it was -0.14.
